Screen size: about 5,500 compounds; about 2,000 (36%) were called active. Roughly 18% stayed inconclusive and do not appear here. Rule as the data show it: active = normalized growth mostly below about 0.91 (no sharp cut-off); inconclusive = no clear call, values can overlap the other calls; inactive = mostly above about 0.92. Some of the results follow.
Test: chemical genetic growth profiling, strain panel (AID 1159580);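 also: tested at 20 µM; growth read once vehicle control cultures reached saturation at 30 °C; 1 = growth at the plate median or of vehicle wells; lower values mean less growth of the strain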
Settings: growth OD

Measured: normalized growth

NC(=O)NC1NC(=O)NC1=O (configuration not stated)
inactive: S. cerevisiae deletion strains, locus YJR075W, strain HOC1, hits give low values 1.01 | S. cerevisiae deletion strains, locus YKL009W, strain mrt4, hits give low values 0.989 | S. cerevisiae deletion strains, locus YKL068W, hits give low values 0.987 | S. cerevisiae deletion strains, locus YKL085W, strain MDH1 (second series), hits give low values 0.981 | S. cerevisiae deletion strains, locus YKL085W, strain MDH1, hits give low values 0.981 | S. cerevisiae deletion strains, locus YKL160W, strain elf1, hits give low values 0.979 | S. cerevisiae deletion strains, locus YKL190W, strain CNB1, hits give low values 0.997 | S. cerevisiae deletion strains, locus YKR001C, strain vps1, hits give low values 0.984 | S. cerevisiae deletion strains, locus YKR026C, strain gcn3, hits give low values 1 | S. cerevisiae deletion strains, locus YKR091W, strain srl3, hits give low values 1 | S. cerevisiae deletion strains, locus YLL001W, strain dnm1, hits give low values 1 | S. cerevisiae deletion strains, locus YLL026W, hits give low values 1.01 | S. cerevisiae deletion strains, locus YLL041C, strain sdh2, hits give low values 1 | S. cerevisiae deletion strains, locus YLR027C, strain aat2, hits give low values 1 | S. cerevisiae deletion strains, locus YLR039C, strain RIC1, hits give low values 1.03 | S. cerevisiae deletion strains, locus YLR058C, strain SHM2, hits give low values 0.99 | S. cerevisiae deletion strains, locus YLR102C, strain apc9, hits give low values 0.987 | S. cerevisiae deletion strains, locus YLR113W, strain HOG1, hits give low values 1.04 | S. cerevisiae deletion strains, locus YLR221C, strain rsa3, hits give low values 0.998 | S. cerevisiae deletion strains, locus YLR258W, strain gsy2, hits give low values 1 | S. cerevisiae deletion strains, locus YLR262C, strain YPT6 (second series), hits give low values 1.02 | S. cerevisiae deletion strains, locus YLR262C, strain YPT6, hits give low values 0.965 | S. cerevisiae deletion strains, locus YLR268W, strain sec22, hits give low values 0.917 | S. cerevisiae deletion strains, locus YLR320W, strain mms22, hits give low values 1 | S. cerevisiae deletion strains, locus YLR330W, strain CHS5, hits give low values 0.991 | S. cerevisiae deletion strains, locus YLR342W, strain FKS1 (second series), hits give low values 1.06 | S. cerevisiae deletion strains, locus YLR342W, strain FKS1, hits give low values 1 | S. cerevisiae deletion strains, locus YLR357W, strain rsc2, hits give low values 0.968 | S. cerevisiae deletion strains, locus YLR370C, strain arc18, hits give low values 1 | S. cerevisiae deletion strains, locus YLR371W, strain rom2, hits give low values 0.971 | S. cerevisiae deletion strains, locus YLR384C, strain iki3, hits give low values 1.01 | S. cerevisiae deletion strains, locus YLR418C, strain cdc73, hits give low values 0.965 | S. cerevisiae deletion strains, locus YML016C, strain PPZ1, hits give low values 0.987 | S. cerevisiae deletion strains, locus YML032C, strain rad52, hits give low values 0.981 | S. cerevisiae deletion strains, locus YML120C, strain ndi1, hits give low values 1.01 | S. cerevisiae deletion strains, locus YML124C, strain tub3, hits give low values 0.978 | S. cerevisiae deletion strains, locus YMR058W, strain fet3, hits give low values 1.01 | S. cerevisiae deletion strains, locus YMR078C, strain ctf18, hits give low values 0.976 | S. cerevisiae deletion strains, locus YMR125W, strain sto1, hits give low values 1 | S. cerevisiae deletion strains, locus YMR129W, hits give low values 1 | S. cerevisiae deletion strains, locus YMR205C, strain PFK2, hits give low values 0.982 | S. cerevisiae deletion strains, locus YMR223W, strain ubp8, hits give low values 1 | S. cerevisiae deletion strains, locus YMR231W, strain pep5, hits give low values 0.994 | S. cerevisiae deletion strains, locus YMR263W, strain SAP30, hits give low values 0.988 | S. cerevisiae deletion strains, locus YMR307W, strain GAS1, hits give low values 1.01 | S. cerevisiae deletion strains, locus YNL067W, strain RPL9B, hits give low values 0.982 | S. cerevisiae deletion strains, locus YNL071W, strain lat1, hits give low values 1.01 | S. cerevisiae deletion strains, locus YNL128W, strain TEP1, hits give low values 0.997 | S. cerevisiae deletion strains, locus YNL153C, strain GIM3, hits give low values 0.987 | S. cerevisiae deletion strains, locus YNL183C, strain NPR1, hits give low values 0.977 | S. cerevisiae deletion strains, locus YNL209W, strain ssb2, hits give low values 1 | S. cerevisiae deletion strains, locus YNL233W, strain BNI4, hits give low values 0.978 | S. cerevisiae deletion strains, locus YNL248C, strain rpa49, hits give low values 0.999 | S. cerevisiae deletion strains, locus YNL250W, strain rad50, hits give low values 0.981 | S. cerevisiae deletion strains, locus YNL271C, strain bni1, hits give low values 0.977 | S. cerevisiae deletion strains, locus YNL298W, strain CLA4, hits give low values 0.985 | S. cerevisiae deletion strains, locus YNL307C, strain MCK1, hits give low values 0.985 | S. cerevisiae deletion strains, locus YNL322C, strain KRE1 (second series), hits give low values 0.986 | S. cerevisiae deletion strains, locus YNL322C, strain KRE1, hits give low values 0.998 | S. cerevisiae deletion strains, locus YNR049C, strain mso1, hits give low values 1.01 | S. cerevisiae deletion strains, locus YNR052C, strain pop2, hits give low values 0.992 | S. cerevisiae deletion strains, locus YOL006C, strain TOP1, hits give low values 0.996 | S. cerevisiae deletion strains, locus YOL012C, strain htz1 0.886 | S. cerevisiae deletion strains, locus YOL147C, strain pex11, hits give low values 0.983 | S. cerevisiae deletion strains, locus YOR001W, strain rrp6, hits give low values 1 | S. cerevisiae deletion strains, locus YOR061W, strain CKA2, hits give low values 0.991 | S. cerevisiae deletion strains, locus YOR069W, strain VPS5, hits give low values 0.99 | S. cerevisiae deletion strains, locus YOR070C, strain gyp1, hits give low values 1 | S. cerevisiae deletion strains, locus YOR080W, strain dia2, hits give low values 0.993 | S. cerevisiae deletion strains, locus YOR083W, strain WHI5, hits give low values 0.992 | S. cerevisiae deletion strains, locus YOR106W, strain vam3, hits give low values 0.99 | S. cerevisiae deletion strains, locus YOR136W, strain idh2, hits give low values 0.993 | S. cerevisiae deletion strains, locus YOR144C, strain elg1, hits give low values 0.984 | S. cerevisiae deletion strains, locus YOR184W, strain ser1, hits give low values 0.967 | S. cerevisiae deletion strains, locus YOR231W, strain MKK1, hits give low values 1.03 | S. cerevisiae deletion strains, locus YOR265W, strain rbl2, hits give low values 1.03 | S. cerevisiae deletion strains, locus YOR270C, strain vph1, hits give low values 1.03 | S. cerevisiae deletion strains, locus YOR290C, strain snf2, hits give low values 1.03 | S. cerevisiae deletion strains, locus YOR316C, strain cot1, hits give low values 0.977 | S. cerevisiae deletion strains, locus YPL051W, strain arl3, hits give low values 1 | S. cerevisiae deletion strains, locus YPL055C, strain LGE1, hits give low values 1.01 | S. cerevisiae deletion strains, locus YPL078C, strain atp4, hits give low values 1 | S. cerevisiae deletion strains, locus YPL106C, strain sse1, hits give low values 0.977 | S. cerevisiae deletion strains, locus YPL240C, strain hsp82, hits give low values 1.01 | S. cerevisiae deletion strains, locus YPL241C, strain CIN2, hits give low values 0.992 | S. cerevisiae deletion strains, locus YPL256C, strain CLN2, hits give low values 1.03 | S. cerevisiae deletion strains, locus YPR119W, strain clb2, hits give low values 0.982 | S. cerevisiae deletion strains, locus YPR141C, strain kar3, hits give low values 0.98 | S. cerevisiae deletion strains, locus YPR163C, strain tif3, hits give low values 0.981 | S. cerevisiae deletion strains, locus YPR167C, strain met16, hits give low values 0.979 | S. cerevisiae deletion strains, strain wtn01, hits give low values 0.971 | S. cerevisiae strains, strain wild type, hits give low values 0.996

From PubChem BioAssay AID1159580 (chemical genetic matrix, 2015)
